About 83,000 compounds went through this panel and 20% of them were active in at least one assay; those are over-represented in the sample as a whole.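 Growth was measured after 48 h exposure to one concentration of compound in 96-well plates. Values under 10 count as active.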 Active and inactive are the calls of the source.
Key:
Test in all cases: NCI-60 one-dose screen, 48 h (100 = growth as untreated, 0 = no growth, -100 = all killed)
Conditions in all cases: 10 µM unless noted
[1] = test system: SK-MEL-2 melanoma
[2] = test system: EKVX NSCLC
[3] = test system: SN12C renal
[4] = test system: UO-31 renal
[5] = test system: TK-10 renal
[6] = test system: ACHN renal
[7] = test system: CAKI-1 renal
[8] = test system: A498 renal
[9] = test system: CCRF-CEM leukemia
[10] = test system: MOLT-4 leukemia

Measured: growth

Nc1nc(C(=O)N/N=C/c2ccc(F)cc2)nn1-c1ccc(S(N)(=O)=O)cc1
inactive: [1] 104% | [2] 101% | [3] 93.8% | [4] 81.4% | [5] 99.4% | [6] 99.2% | [7] 90.4% | [8] 100% | [9] 112% | [10] 111%

CCn1cc(C(=O)N/N=C/c2ccccc2)c(=O)c2cc(F)c(N3CCNC(C)C3)c(F)c21 (stereo not given)
active: [9] -52.1% | [10] -24.5%
inactive: [1] 93.4% | [2] 34.3% | [3] 61.7% | [4] 47.5% | [5] 82.7% | [6] 56.8% | [7] 45.8% | [8] 99.6%

CN1CCN(c2ccc(NC3=CC(=O)c4ncncc4C3=O)cc2)CC1
active: [1] -54% | [2] -87.1% | [3] -75.6% | [4] -98.3% | [5] -82.3% | [6] -96.2% | [7] -96% | [8] -36.7% | [9] 3.21% | [10] -28.4%

CC1(C)CC(=O)C2=C(C1)C(c1ccc(Cl)cc1)n1ncc(C#N)c1N2 (stereo not given)
inactive: [1] 103% | [2] 92.8% | [3] 90.9% | [4] 85.5% | [5] 107% | [6] 93.2% | [7] 90.3% | [8] 103% | [9] 98.4% | [10] 98.1%

NC(=O)c1ccccc1OCC(=O)Nc1ccc(Cl)c(Cl)c1
inactive: [1] 107% | [2] 92.2% | [3] 101% | [4] 84.1% | [5] 143% | [6] 89.3% | [7] 70.6% | [8] 93.7% | [9] 92.3% | [10] 89%

CCCC(O)Cn1ncc(C(=O)OCC)c1NC(=O)NCc1cccc(C(F)(F)F)c1 (stereo not given)
active: [9] 5.39%
inactive: [1] 73.4% | [2] 90.5% | [3] 93.7% | [4] 65% | [5] 90.4% | [6] 97.7% | [7] 83.8% | [8] 99% | [10] 62%

COc1cc(/C=N/NC(=O)c2ccc(-n3cc(-c4ccccc4)nn3)cc2)cc(OC)c1OC
inactive: [1] 98% | [2] 91.1% | [3] 80% | [4] 88.2% | [5] 99.2% | [6] 70.7% | [7] 65.3% | [8] 71.1% | [9] 55.1% | [10] 78.3%

COc1ccc(C(=O)/C=C/c2ccccc2)cc1S(N)(=O)=O
inactive: [1] 89.8% | [2] 95.6% | [3] 44.9% | [4] 54.7% | [5] 66.8% | [6] 74.9% | [7] 82.3% | [8] 85.3% | [9] 57.8% | [10] 57.5%

CCCCO[C@@H]1C=C2[C@H]3CC(C)(C)C(=O)C[C@]3(C(=O)O[C@@H]3O[C@H](CO[C@@H]4O[C@H](CO)[C@@H](OC5OC(C)C(O)C(O)C5O)[C@H](O)[C@H]4O)[C@@H](O)[C@H](O)[C@H]3O)CC[C@@]2(C)[C@]2(C)CC[C@H]3C(C)(C)C(=O)CC[C@]3(C)[C@@H]12 (stereo not given in full)
inactive: [1] 64.3% | [2] 87.1% | [3] 81.2% | [4] 19.4% | [5] 61.6% | [6] 22.9% | [7] 50.8% | [8] 93.9% | [9] 43.3% | [10] 51.5%

COC(=O)/C=C1/SC(=NCc2ccccc2)N(CCc2c[nH]c3ccccc23)C1=O
active: [10] 3.29%
inactive: [1] 85.8% | [2] 88.1% | [3] 85.4% | [4] 73% | [5] 129% | [6] 99.5% | [7] 102% | [8] 88.1% | [9] 30.3%

COC12C=C/C(=C(/C(=O)OCc3csc(SC)n3)C(=O)CCCCCCCCC3(OC)C=C/C(=C(/C(=O)OCc4cnc(SC)s4)C(=O)CCCCCCCC1)O3)O2 (stereo not given)
inactive: [1] 55.8% | [2] 33.5% | [3] 28.9% | [4] 43.5% | [5] 47.6% | [7] 68% | [8] 34.9% | [9] 14.6%
active: [6] 6% | [10] 1.34%

OC1CSSC1Cn1cnc2c(Nc3ccc(OCc4cccc(F)c4)c(Cl)c3)ncnc21 (stereo not given)
active: [1] -33.4% | [2] -71.9% | [5] -5.98% | [9] -8.33% | [10] -41.8%
inactive: [3] 30.5% | [4] 11.9% | [6] 15.6% | [7] 19.6% | [8] 69.6%

O=C1O[C@@H](c2ccccc2Cl)[C@@H]2c3cc4c(cc3CCN12)OCO4
inactive: [1] 91.7% | [2] 101% | [3] 103% | [4] 74.6% | [5] 89.1% | [6] 105% | [7] 105% | [8] 82.8% | [9] 105% | [10] 90.5%

COc1ccc(NC(=O)c2ccc(Nc3ncnc4c3cnn4-c3cccc(F)c3)cc2)cc1
inactive: [1] 104% | [2] 101% | [3] 95.7% | [4] 88.6% | [5] 103% | [6] 99.6% | [7] 90.8% | [8] 57.3% | [9] 97.2% | [10] 100%

CCN(CC)CCOc1ccc(Nc2ncc3cc(-c4c(Cl)cccc4Cl)c(=O)n(CCOC)c3n2)cc1
active: [4] -88.9% | [5] -55.5% | [6] 5.69% | [7] 2.96% | [8] -75.9% | [9] 4.55% | [10] 1.6%
inactive: [1] 34.8% | [2] 27.3% | [3] 10.5%

COc1cc(-c2cc(-c3ccc(Nc4nc(Nc5ccc(Cl)cc5)nc(Nc5ccc(Cl)cc5)n4)cc3)no2)cc(OC)c1OC
active: [9] -5.88% | [10] -10.3%
inactive: [1] 55.2% | [2] 67.1% | [3] 106% | [4] 61.6% | [5] 108% | [6] 78.9% | [7] 75.4% | [8] 68.3%

CCOC(=O)C1=C(CC(O)c2ccc(OC)cc2OC)NC(=O)NC1c1ccccc1 (stereo not given)
inactive: [1] 120% | [2] 105% | [3] 105% | [4] 95.8% | [5] 120% | [6] 109% | [7] 92.2% | [8] 122% | [9] 95.3% | [10] 17.2%

Nc1c(Cl)cc(/C=C2\C=Cc3ccccc32)cc1Cl
inactive: [1] 120% | [2] 94.2% | [3] 113% | [4] 95.7% | [5] 107% | [6] 101% | [7] 110% | [8] 97.6% | [9] 106% | [10] 98.7%

CN1C(=O)/C(=C/c2ccc(C(=O)Nc3ncc(Cc4cc(Cl)ccc4Cl)s3)cc2)SC1=S
inactive: [1] 101% | [2] 67% | [3] 87.7% | [4] 63.4% | [5] 79.6% | [6] 58.8% | [7] 30.2% | [8] 77.4% | [9] 62.9% | [10] 70.8%

C=C(C)[C@@H]1CC[C@]2(C(=O)Nc3ccccn3)CC[C@]3(C)[C@H](CC[C@@H]4[C@@]5(C)CCCNC(C)(C)[C@@H]5CC[C@]43C)[C@@H]12
inactive: [1] 41.2% | [2] 25.3% | [3] 20.8% | [4] 55.9% | [5] 28.4% | [6] 33.4% | [7] 34.8% | [8] 18.9%
active: [9] 9.61% | [10] -0.121%

COCCn1cc(-c2nc(-c3cc4cccnc4n3C)cs2)c2ccccc21
inactive: [1] 18.7% | [2] 19.8% | [3] 59.1% | [4] 52.1% | [5] 44.2% | [6] 54.9% | [7] 60.7% | [8] 33.2% | [9] 46.2% | [10] 26.6%

Cc1nc2sc(C(=O)Nc3cccc4ccccc34)c(N)c2cc1C(=O)c1ccccc1
inactive: [1] 46.6% | [2] 46% | [3] 36.6% | [4] 43.5% | [5] 66.1% | [6] 41.6% | [7] 36.5% | [9] 12% | [10] 21.4%
active: [8] -10.9%

O=C(Cc1ccc(/C=C/C(=O)c2ncc[nH]2)cc1)Nc1cc(F)c(F)c(F)c1
inactive: [1] 114% | [2] 92.7% | [3] 56.2% | [4] 46.7% | [5] 87.5% | [6] 93.2% | [7] 56.2% | [8] 84.8% | [9] 20.3% | [10] 26.7%

Cc1cccc(NC(=O)Cn2cc(CN3CCN(c4ccnc5cc(Cl)ccc45)CC3)nn2)c1
inactive: [1] 108% | [2] 87.7% | [3] 93.8% | [4] 65.7% | [5] 102% | [6] 82.9% | [7] 72.7% | [8] 84.3%
active: [9] -32.9% | [10] 5.76%

C=CC(CC(c1ccccc1)(c1ccccc1)c1ccccc1)N(CC)CC (stereo not given)
inactive: [1] 93.7% | [2] 75.7% | [3] 71.4% | [4] 43.2% | [5] 73.6% | [6] 85.8% | [7] 65.6% | [8] 66.3% | [9] 53.5% | [10] 56.2%

CC(O)CNC(Cc1ccccc1)c1ccc2c(c1)OCO2 (stereo not given)
inactive: [1] 65% | [2] 96.6% | [3] 105% | [4] 69.7% | [5] 82.9% | [6] 101% | [7] 93.1% | [8] 89.9% | [9] 96.3% | [10] 95.4%

— PubChem BioAssay (NCI)
